Measured values from PubChem BioAssay (Tox21).
Several values for one entry are separate records, joined by “and”; a condition that tells them apart may be missing. Equal values may be shown once. Activity calls are given as the source filed them. Where a call stands in place of a potency, no number is given. The call rests on the fitted dose curve; in most records, active means well fitted curve in the direction sought with a large enough effect in the repeat runs; inconclusive means weak or mixed curves; inactive means flat fitted curve, though single readings scatter.

Assay: qHTS assay to test for compound auto fluorescence at 535 nm (green) in HepG2 cell free culture (AID 720686)
Conditions: Cell-free medium, green autofluorescence 485/535 nm; series mostly up to 91.3 µM
Source text: U.S. Tox21 Program National Center for Advancing Translational Sciences [NCATS] NIH Chemical Genomics Center [NCGC] U.S. Environmental Protection Agency [EPA] National Institutes of Environmental Health Sciences [NIEHS] National Toxicology Program [NTP] U.S. Food and Drug Administration [FDA] Tox21 Assay Overview: Compound auto fluorescence often interferes with screening of the compound library against various biological targets and signaling pathways. Some of these compounds may have fluorophoric properties. Such properties may interfere with the assay outputs resulting in false positives and/or negatives. To decrease such complications and ensure the compound activities are relevant in terms of biological response, the Tox21 10K compound library was screened for auto fluorescence. From the fluorophores used as reporter signals in our screening assays, the auto fluorescence equivalencies of compounds against three fluorophores have been evaluated: Triamterene, Fluorescein and Rose Bengal sodium for blue, green and red fluorescence, respectively. The fluorescence intensities were measured using Excitation/Emission wavelengths at 405/460nm, 485/535nm and 540/590nm for blue, green and red labels, respectively. This assay includes the green fluorescence data.
Tox21 Assay Protocol Summary: 5 uL of culture medium (MEM containing 10% FBS) per well was dispensed into black wall/clear bottom 1536-well plates using a Multidrop Combi Dispenser (ThermoFisher Scientific, Waltham, MA). After 23 nL compound or DMSO vehicle was transferred into assay plate by a pintool work station (Kalypsys, San Diego, CA), fluorescence intensities in the assay plates were measured by an Envision (PerkinElmer, Shelton, CT) plate reader using three labels for measuring blue, green and red fluorescence at […] 460, 535 and 590nm respectively.
Potency means the concentration at half of the fitted maximal effect; tags describe the fitted curve by direction and shape or compound fluorescence and quenching.

Structure (SMILES)	Potency
O=C1c2cccc(O)c2C(=O)c2c(O)cccc21	inactive
Nc1ncnc2nc[nH]c12	inactive
CCCCCCCCCC(=O)OC	inactive
CC(C)OC=O	inactive
CCOCCOCCO	inactive
S=C(NC1CCCCC1)NC1CCCCC1	inactive
c1cc(N(CC2CO2)CC2CO2)ccc1OCC1CO1 (stereo not given)	inactive
Nc1ccc(Nc2ccccc2)cc1	inactive
C=CC(C)(CCC=C(C)C)OC(C)=O (stereo not given)	inactive
O=C(c1ccccc1)c1ccccc1O	inactive
CC(C)OC(=O)C(C)(C)Oc1ccc(C(=O)c2ccc(Cl)cc2)cc1	inactive
COC(=O)CCC(=O)OC	inactive
c1cc(-c2ccncc2)ccn1	inactive
CCCCOCCOCCO	inactive
CCCCC/C=C/C=C/C=O	inactive
c1ccncc1	inactive
CCC(C)c1ccccc1O (stereo not given)	inactive
COc1cc([C@@H]2c3cc4c(cc3[C@H](O)[C@H]3COC(=O)[C@H]23)OCO4)cc(OC)c1OC	inactive
Cc1[nH]c(=O)c(C#N)cc1-c1ccncc1	inactive
CCCCOCCOCCOCCO	inactive

Structure (SMILES)	Potency
COc1c(Cl)c(Cl)c(Cl)c(Cl)c1Cl	inactive
CC(=O)CC/C=C(\C)CCC=C(C)C	inactive
CC(C)CC(C)(O)C#CC(C)(O)CC(C)C (stereo not given)	inactive
O=C=Nc1ccc(Cc2ccc(N=C=O)cc2)cc1	inactive
C[C@]12CCC(=O)C=C1CC[C@@H]1[C@@H]2C(=O)C[C@@]2(C)[C@H]1CC[C@]2(O)C(=O)CO	inactive
O=C(c1ccccc1)c1ccc(O)cc1O	inactive
C[Si](C)(C)O[Si](C)(C)C	inactive
CC(C)OB(OC(C)C)OC(C)C	inactive
Cc1cc2nc3c(=O)[nH]c(=O)nc-3n(C[C@H](O)[C@H](O)[C@H](O)CO)c2cc1C	17.8 µM [fluorescent] (active) and 39.8 µM [fluorescent] (active) and 35.5 µM [fluorescent] (active)
O=C(Nc1ccc(Cl)cc1)Nc1ccc(Cl)c(Cl)c1	inactive
Cc1c(C(N)=O)cc([N+](=O)[O-])cc1[N+](=O)[O-]	inactive
COC(=O)C1=C(C)NC(C)=C(C(=O)OCCN(C)Cc2ccccc2)C1c1cccc([N+](=O)[O-])c1 (stereo not given)	inactive
O=C1OC2(c3cc(Br)c(O)c(Br)c3Oc3c2cc(Br)c(O)c3Br)c2c(Cl)c(Cl)c(Cl)c(Cl)c21	28.2 µM [fluorescent] (active)
Cc1cccc(C(=O)O)c1	inactive
CC(=O)c1ccccn1	inactive
O=c1oc(=O)c2cc3c(=O)oc(=O)c3cc12	inactive
CC(=O)Oc1ccccc1C(=O)Nc1ncc([N+](=O)[O-])s1	inactive
NNc1ccc(C(=O)O)cc1	inactive
CCC(C)OC(=O)c1ccc(O)cc1 (stereo not given)	inactive
Nc1ccc(S(=O)(=O)Nc2cnc3ccccc3n2)cc1	inactive
